Drawing on PubChem BioAssay, this text covers composite z-score and z-score for five molecules.

Calls of active or inactive are those of the source.

Test [1] can be described thus: small molecules captured by biotinylated probe aFSTL3 – biochemical, small-molecule microarray, fluorescence 635/667, stem cell growth factor project, primary screen (AID 1064).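 Further: measures binding of the biotinylated anti-FSTL3 antibody to printed compounds.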 To be noted: higher = more signal.
Test [2] is described as follows: binders from COS7 lysate, DM2A8 probe, primary screen, torsin A project, cell lysate, small-molecule microarray, fluorescence 635/667 (AID 1065). To be noted: higher = more signal, COS7 lysate expressing mutant human TOR1A.
The nature of test [3]: small molecules captured by biotinylated probe aFGF2 – biochemical, small-molecule microarray, fluorescence 635/667, stem cell growth factor project, primary screen (AID 1067).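 Further: measures binding of biotinylated aFGF2 protein to printed compounds on slides; z-score merges feature fluorescence and signal-to-noise across triplicate slides.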 To be noted: higher = more signal.
Test [4] can be described thus: small molecules captured by biotinylated probe aFGF10 – biochemical, small-molecule microarray, fluorescence 635/667, stem cell growth factor project, primary screen (AID 1071).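 Further: score merges 667 nm spot intensity and signal to noise from triplicate slides.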 To be noted: higher = more signal.
For test [5], the target named is Neurogenic locus notch homolog protein 2 (Homo sapiens) (UniProt Q04721). In words: small molecules binding Notch2 protein – biochemical, small-molecule microarray, 635 nm fluorescence, stem cell growth factors, primary screen (AID 1073). Conditions: higher = more signal.
The target of test [6] is Pro-neuregulin-1, membrane-bound isoform (Homo sapiens) (UniProt Q02297). Briefly: small molecules binding neuregulin-1 protein – biochemical, small-molecule microarray, fluorescence 635/667, psychiatric disease protein project, primary screen (AID 1075).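 Further: score combines 667 nm spot fluorescence with signal to noise.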 Conditions: NRG1 binding, 635 nm fluorescence, higher = more signal.
For test [7], the system named is Neuregulin-1 EGF-like domain. In words: small molecules binding NRG1 EGF domain – biochemical, small-molecule microarray, 635 nm fluorescence, primary screen (AID 1081).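 Further: binding of the protein to compounds printed on small-molecule microarray slides.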 To be noted: higher = more signal.
Test [8] is described as follows: FRG1 expression reporter modulators in myotubes – cell-based, C2C12 myotubes, firefly/Renilla luciferase, luminescence, FRG1 inhibition for FSHD, primary screen (AID 1084). To be noted: FRG1 promoter luciferase, higher = more signal, called active from +8 up or from −8 down.
Test [9] is described as follows: small molecules captured by biotinylated probe aFST – biochemical, small-molecule microarray, fluorescence 635/667, stem cell growth factor project, primary screen (AID 1086).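 Further: score merges 667 nm fluorescence with signal-to-noise of each printed compound spot.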 Conditions: higher = more signal.
Test [10] can be described thus: binders of probe aHhip on microarray, primary screen, stem cell growth factor project, biochemical, small-molecule microarray, fluorescence 635/667 (AID 1087).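 Further: score merges spot fluorescence at 667nm with spot signal to noise ratio.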 To be noted: higher = more signal.
Test [11] relates to PRMT1 (protein arginine N-methyltransferase 1). In words: small molecules binding arginine methyltransferase PRMT1 – biochemical, small-molecule microarray, 635 nm fluorescence, primary screen (AID 1088).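 Further: binding of Prmt1 protein to compounds spotted on small-molecule microarray slides.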 To be noted: higher = more signal.
Test [12] in a line: growth effects on S. cerevisiae YJM789 – YJM789 clinical isolate, OD600, 24 h, basal, primary screen (AID 1089).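 Further: growth of clinical yeast isolate S. cerevisiae YJM 789 seeded 1000 cells per well; test concentration not given here.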 To be noted: higher = more signal, called active from +8 up or from −8 down.
A short description of test [13]: S. pombe growth modifiers, basal conditions – strain 972, OD600, 24 h, no modulator, primary screen (AID 1090).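 Further: basal condition with compound alone and no growth modifier present; test concentration not given here.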 To be noted: S. pombe 972 growth, higher = more signal, called active from +8 up or from −8 down.
The nature of test [14]: budding yeast growth modifiers under rapamycin – strain BY4716, OD600, 96 h, primary screen (AID 1091). Further: test concentration not given here. To be noted: S. cerevisiae BY4716 + rapamycin, higher = more signal, called active from +8 up or from −8 down.
The target of test [15] is Torsin-1A-interacting protein 2 (Homo sapiens) (UniProt Q8NFQ8). Briefly: small molecules binding lysate-expressed LULL1 – cell lysate, human LULL1 lysate, 635/667 nm fluorescence, primary screen (AID 1092).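 Further: score merges per-feature 667 nm fluorescence with signal-to-noise.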 To be noted: small-molecule microarray, hLULL1 lysate binding, 635 nm fluorescence; higher = more signal.
The nature of test [16]: optical density change of DRC41 E. coli – strain DRC41, OD650, 24 h, E. coli filamentation project, primary screen (AID 1093).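 Further: MC1000 strain lacking acrAB efflux and sulA so SOS filamentation is blocked; test concentration not given here.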 Conditions: E. coli DRC41 growth, higher = more signal, called active from +8 up or from −8 down.
Test [17] in a line: probe aLefty2 binding to arrayed compounds – biochemical, biotinylated probe, 635/667 nm fluorescence, primary screen (AID 1094).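 Further: score merges spot fluorescence near 667 nm with spot signal-to-noise ratio.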 Conditions: small-molecule microarray, higher = more signal.
Test [18] concerns Noggin (protein binding on small-molecule microarray). Briefly: small molecules binding Noggin protein – biochemical, 635/667 nm fluorescence, primary screen (AID 1095).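 Further: score merges 667 nm feature fluorescence with signal to noise over triplicate slides.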 Conditions: 635 nm fluorescence, higher = more signal.
Test [19] deals with Neurogenic locus notch homolog protein 3 (Homo sapiens) (UniProt Q9UM47). In words: small molecules binding NOTCH3 protein – biochemical, 635/667 nm fluorescence, primary screen (AID 1096). Conditions: small-molecule microarray, 635 nm fluorescence, higher = more signal.
A short description of test [20]: probe aEGFR binding to arrayed compounds – biochemical, biotinylated probe, 635/667 nm fluorescence, primary screen (AID 1097).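 Further: probe is a biotinylated anti-EGFR antibody binding compounds printed on slides; score combines fluorescence near 667 nm and signal to noise of each spot.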 To be noted: small-molecule microarray, higher = more signal.

Neurogenic locus notch homolog protein 3 (Homo sapiens), sequence (Q9UM47 whole entry, looked up): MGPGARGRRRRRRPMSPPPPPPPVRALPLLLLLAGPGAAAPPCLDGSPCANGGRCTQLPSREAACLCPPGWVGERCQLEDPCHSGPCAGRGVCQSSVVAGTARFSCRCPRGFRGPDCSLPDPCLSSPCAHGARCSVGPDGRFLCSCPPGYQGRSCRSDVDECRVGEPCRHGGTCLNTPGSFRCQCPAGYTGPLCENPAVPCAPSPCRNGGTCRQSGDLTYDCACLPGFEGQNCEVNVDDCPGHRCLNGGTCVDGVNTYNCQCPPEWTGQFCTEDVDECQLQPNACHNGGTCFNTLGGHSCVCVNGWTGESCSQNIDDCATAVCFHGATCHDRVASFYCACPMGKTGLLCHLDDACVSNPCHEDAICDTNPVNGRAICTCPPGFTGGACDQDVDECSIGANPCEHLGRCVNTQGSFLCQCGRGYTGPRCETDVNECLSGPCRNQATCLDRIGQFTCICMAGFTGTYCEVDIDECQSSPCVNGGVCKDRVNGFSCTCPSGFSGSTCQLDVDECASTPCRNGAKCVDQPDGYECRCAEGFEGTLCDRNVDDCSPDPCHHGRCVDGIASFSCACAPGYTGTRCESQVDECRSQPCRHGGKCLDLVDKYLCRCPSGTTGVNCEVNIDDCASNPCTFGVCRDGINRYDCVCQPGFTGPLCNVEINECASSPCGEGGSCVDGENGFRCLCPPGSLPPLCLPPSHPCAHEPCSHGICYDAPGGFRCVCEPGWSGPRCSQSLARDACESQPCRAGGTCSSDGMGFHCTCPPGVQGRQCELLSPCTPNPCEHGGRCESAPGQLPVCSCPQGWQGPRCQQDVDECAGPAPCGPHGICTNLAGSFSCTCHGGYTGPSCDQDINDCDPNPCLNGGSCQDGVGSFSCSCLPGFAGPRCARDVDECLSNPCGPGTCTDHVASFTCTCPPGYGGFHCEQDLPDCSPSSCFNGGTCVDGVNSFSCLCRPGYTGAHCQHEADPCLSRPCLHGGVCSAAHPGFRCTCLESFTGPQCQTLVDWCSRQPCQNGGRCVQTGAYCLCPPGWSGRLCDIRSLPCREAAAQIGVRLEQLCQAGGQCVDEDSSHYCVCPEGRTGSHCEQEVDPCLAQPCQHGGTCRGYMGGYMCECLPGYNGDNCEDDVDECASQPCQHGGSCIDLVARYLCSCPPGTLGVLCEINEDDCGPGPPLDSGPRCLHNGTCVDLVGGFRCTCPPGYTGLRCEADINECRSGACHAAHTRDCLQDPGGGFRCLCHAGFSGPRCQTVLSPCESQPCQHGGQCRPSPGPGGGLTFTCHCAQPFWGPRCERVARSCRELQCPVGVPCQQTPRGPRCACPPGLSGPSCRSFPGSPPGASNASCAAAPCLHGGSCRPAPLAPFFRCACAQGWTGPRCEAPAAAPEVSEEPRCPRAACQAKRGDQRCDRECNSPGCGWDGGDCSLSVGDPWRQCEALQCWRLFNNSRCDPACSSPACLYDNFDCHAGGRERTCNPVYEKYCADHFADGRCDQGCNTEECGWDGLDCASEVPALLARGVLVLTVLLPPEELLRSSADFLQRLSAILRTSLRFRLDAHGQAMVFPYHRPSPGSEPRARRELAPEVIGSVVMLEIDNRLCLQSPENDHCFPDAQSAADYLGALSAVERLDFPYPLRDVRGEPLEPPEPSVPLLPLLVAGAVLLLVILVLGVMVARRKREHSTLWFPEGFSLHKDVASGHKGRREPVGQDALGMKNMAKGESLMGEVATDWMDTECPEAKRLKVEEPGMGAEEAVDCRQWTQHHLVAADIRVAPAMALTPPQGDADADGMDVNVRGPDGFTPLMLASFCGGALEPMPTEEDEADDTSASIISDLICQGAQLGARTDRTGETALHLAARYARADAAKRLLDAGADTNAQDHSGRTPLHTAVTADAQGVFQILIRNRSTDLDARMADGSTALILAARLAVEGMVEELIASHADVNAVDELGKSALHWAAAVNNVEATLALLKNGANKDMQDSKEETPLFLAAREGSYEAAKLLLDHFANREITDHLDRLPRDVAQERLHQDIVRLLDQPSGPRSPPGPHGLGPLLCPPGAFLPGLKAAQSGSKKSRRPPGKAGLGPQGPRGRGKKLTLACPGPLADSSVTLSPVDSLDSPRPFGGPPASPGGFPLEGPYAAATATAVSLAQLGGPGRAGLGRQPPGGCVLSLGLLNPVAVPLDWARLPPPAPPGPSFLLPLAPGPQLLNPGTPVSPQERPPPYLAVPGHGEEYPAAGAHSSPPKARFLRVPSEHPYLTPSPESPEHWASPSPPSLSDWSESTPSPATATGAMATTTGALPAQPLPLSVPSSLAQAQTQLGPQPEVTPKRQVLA
Torsin-1A-interacting protein 2 (Homo sapiens), sequence (Q8NFQ8 whole entry, looked up): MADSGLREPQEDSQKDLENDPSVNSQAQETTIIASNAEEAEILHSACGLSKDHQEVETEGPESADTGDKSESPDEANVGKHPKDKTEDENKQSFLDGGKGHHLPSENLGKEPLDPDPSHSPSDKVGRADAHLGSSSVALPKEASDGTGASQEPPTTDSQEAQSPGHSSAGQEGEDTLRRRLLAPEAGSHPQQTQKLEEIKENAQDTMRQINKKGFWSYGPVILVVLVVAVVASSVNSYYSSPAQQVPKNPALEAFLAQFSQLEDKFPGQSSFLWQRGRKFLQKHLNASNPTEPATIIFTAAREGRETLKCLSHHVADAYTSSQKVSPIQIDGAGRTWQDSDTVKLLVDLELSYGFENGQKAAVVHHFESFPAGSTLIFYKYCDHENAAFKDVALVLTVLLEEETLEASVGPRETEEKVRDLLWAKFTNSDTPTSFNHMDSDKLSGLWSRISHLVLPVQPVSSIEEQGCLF
Pro-neuregulin-1, membrane-bound isoform (Homo sapiens), sequence (Q02297 whole entry, looked up, the tested form may be a part, canonical isoform): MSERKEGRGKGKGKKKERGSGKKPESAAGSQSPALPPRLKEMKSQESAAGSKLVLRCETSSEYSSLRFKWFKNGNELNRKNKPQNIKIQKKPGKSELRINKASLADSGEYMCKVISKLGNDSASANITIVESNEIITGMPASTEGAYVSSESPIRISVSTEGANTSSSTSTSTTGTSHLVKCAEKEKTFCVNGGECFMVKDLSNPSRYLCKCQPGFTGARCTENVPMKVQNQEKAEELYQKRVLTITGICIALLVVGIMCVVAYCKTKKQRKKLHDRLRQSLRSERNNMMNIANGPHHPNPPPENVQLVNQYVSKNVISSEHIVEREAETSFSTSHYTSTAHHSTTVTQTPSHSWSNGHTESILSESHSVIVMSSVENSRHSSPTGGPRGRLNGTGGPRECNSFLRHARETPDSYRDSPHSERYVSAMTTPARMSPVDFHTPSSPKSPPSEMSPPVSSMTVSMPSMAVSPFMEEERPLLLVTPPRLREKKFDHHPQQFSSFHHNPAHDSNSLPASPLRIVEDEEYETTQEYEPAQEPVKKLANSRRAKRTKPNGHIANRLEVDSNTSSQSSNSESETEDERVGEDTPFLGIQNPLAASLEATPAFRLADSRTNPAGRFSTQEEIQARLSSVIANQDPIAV

Regarding `CC1(C)C(=O)C(c2ccccc2)=C2CN3C(=O)N(CCc4ccccc4)C(=O)C3(Cc3ccc(C(F)(F)F)cc3)C=C21` (stereo not given), the composite z-score in test [1] was 0.138; in test [2] it was -0.2; in test [3] it was 0.0814; in test [4] it was 0.432; in test [5] it was 1.66; in test [6], 0.613. For the same molecule, the composite z-score is 0.831 in test [7]; 1.67 in test [9]; -0.0024 in [10]; -0.362 in test [11]; 2.65 in [15]; 0.208 in [17]. Also, the composite z-score is -0.0717 in [18], 1.13 in test [19] and 0.284 in [20]. Besides, the z-score is -0.495 (inactive) in [8]; 1.32 (inactive) in test [12]; 2.01 (inactive) in test [13]; 3.28 (inactive) in test [14]; -1.21 (inactive) in [16].
For `COC(=O)C1=CC(CCCO)=CC(C)N(Cc2cccc(OC(F)(F)F)c2)C=C1C(=O)OC` (stereo not given), the composite z-score in [1] is -0.385; in [2], -0.383; in test [3], -0.0667; in [4], 0.157; in [5], 0.412; in [6] it was 2.05. Further, the composite z-score in test [7] was 1.21; in test [9] it was 0.577; in [10], -0.0994; in [11] it was 0.897; in test [15] it was 2.65; in test [17], -0.0712. Besides, the results for the composite z-score in test [18], in test [19] and in test [20] were -0.296, 0.532 and -0.02, respectively. The z-score in test [8] was -0.181 (inactive); in [12], -0.743 (inactive); in [13] it was -2.12 (inactive); in test [14], 0.219 (inactive); in [16] it was -1.53 (inactive).
On to `CCCC=C(CCC)[C@@H](NC(=O)CCc1ccccc1)c1ccc(C(F)(F)F)cc1`, for which the composite z-score in test [1] stood at 0.304; in test [2] it was 0.0979; in test [3], 0.0836; in test [4], 0.0199; in test [5], 1.53; in [6] it was 1.51. The composite z-score was determined as 0.969 in test [7]; 0.821 in [9]; 0.107 in test [10]; 1.1 in [11]; 3.4 in test [15]; 0.201 in [17]. For the same molecule, the composite z-score in [18] is 0.0368; in test [19], 1.12; in [20], -0.0423. For the same molecule, the z-score was -0.129 (inactive) in [8]; -0.296 (inactive) in test [12]; -1.19 (inactive) in [13]; 0.654 (inactive) in test [14]; -0.604 (inactive) in [16].
As for `CCOC(=O)C[C@H]1[C@H](OC(=O)c2ccc(C(=O)c3ccccc3)cc2)[C@@H](NC(=O)CC(C)C)c2cc(OCCCO)ccc2N1C(=O)Cc1ccc(OC)cc1`, the composite z-score was 0.134 in test [1]; 0.819 in test [2]; -0.105 in [3]; 0.209 in test [4]; 0.342 in test [5]; 0.517 in [6]. Moreover, the composite z-score was 0.2 in [7]; 0.51 in test [9]; -0.0074 in [10]; 0.451 in test [11]; 0.663 in [15]; 0.0351 in test [17]. The values for the composite z-score in test [18], in test [19] and in [20] were -0.114, 0.477 and -0.0585, respectively. Further, the z-score was -1.69 (inactive) in [8]; 0.247 (inactive) in test [12]; 0.22 (inactive) in test [13]; 0.265 (inactive) in test [14]; -0.113 (inactive) in [16].
Regarding `NC(=O)[C@@H]1[C@H]2C(=O)O[C@H](c3ccccc3)[C@H](c3ccccc3)N2[C@H](c2ccc(OCCO)cc2)[C@@]12C(=O)Nc1ccc(C#CCCO)cc12`, the composite z-score stood at 0.398 in test [1]; 0.165 in test [2]; 0.0122 in [3]; 0.786 in test [4]; 0.472 in test [5]; 1.23 in test [6]. In addition, the composite z-score in [7] was 1.22; in [9], -0.222; in test [10] it was -0.236; in test [11] it was 1.45; in test [15], 1.85; in test [17], 0.0847. Moreover, the composite z-score in test [18] is -0.159; in test [19] it was -0.0629; in test [20], -0.0622. The z-score in [8] is 1.62 (inactive); in [12], 1.58 (inactive); in test [13] it was 0.883 (inactive); in test [14], 2.3 (inactive); in [16] it was 0.459 (inactive).
